# Measured values taken from publication PMC12136788.
# Changes are numbered by the printed parent chain. The full ranking holds about 24,000 sequences; the median of “enrichment r” is about 0.99, and the highest 2% start at about 3.7. Shown is part of a subset that was picked to be rich in the highest values.
# T1: UNK ZnF1-3 (human, UniProt Q9C0B0 31-174)
# T1 sequence: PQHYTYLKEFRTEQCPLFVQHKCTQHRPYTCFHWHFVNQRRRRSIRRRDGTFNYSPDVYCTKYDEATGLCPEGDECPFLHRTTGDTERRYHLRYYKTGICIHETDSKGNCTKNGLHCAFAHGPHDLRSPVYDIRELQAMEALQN
# B1: 90660906_90661026_1561_CDS_ENSG00000112182_ENST00000537989|human|control|control (ssRNA)
# RNA: GGGAGUUCUACAGUCCGACGAUCAUCCCCCGCUCUGUCCUUGGCGUCAGGCUCAUCUCCAGACAGGCAGAGCGUGAUGCUCUCUUCCUCAUUCUCUUCACUGGGCGGCUCACUUUUAAUCUGCCCCCUGGCAAGCCCCGGCUUCAACAGAGGAUUGAGCAUCA
# B2: chr2:119552488:119552489:+_ENSMUSG00000027304_ENSMUST00000028767|mus_hu|FALSE|FALSE (ssRNA)
# RNA: GGGAGUUCUACAGUCCGACGAUCGAACAUCGCUUCUUUCCACUUCAUAAACUCACUUUCGGUGAAUUCUUGGUUUGAGACAAACUCUAAACGGAACACGCGUUGGUCAUUGCCAUGCCGUAGUUGCAGCCCUUUGUUUGUUCUCAACAGAGGAUUGAGCAUCA
# B3: 98509248_98511339_722_CDS_ENSG00000140450_ENST00000268042|human|control|control (ssRNA)
# RNA: GGGAGUUCUACAGUCCGACGAUCGUAUCCCUUUCUUUCAAUUUUGGCACUCAGCGAGACUGGACCAGAAGUGAAAAACCAACAGCCAACCAUUUUCUCUUGAGUUUUCAAUACAGGGGUUAAUAAUGCUGGUGUGUUGACAUCCAACAGAGGAUUGAGCAUCA
# B4: chr16:45382771:45382772:-_ENSMUSG00000022661_ENSMUST00000163230|mus_mus|mus_mus_mus_hu_True|38_108 (ssRNA)
# RNA: GGGAGUUCUACAGUCCGACGAUCCUGAGUGUUAUUGUAAGACAAAUGGACAGGGAGGGCAUGCUUCUCAAAAAAUGUGAGCUAUUGUCUAAGACUAACAAUAUUGCUCUAGCUAUAAAAAUAAGUUAAAUGAAUAAGUUAAGACAACAGAGGAUUGAGCAUCA
# B5: chr16:45382771:45382772:-_ENSMUSG00000022661_ENSMUST00000163230|mus_mus|mus_mus_mus_hu_True|38_88 (ssRNA)
# RNA: B4 RNA with A27G, G30C, U31A, A33G, G36A, C50U
# B6: chr16:45382771:45382772:-_ENSMUSG00000022661_ENSMUST00000163230|mus_mus|mus_mus_mus_hu_True|1_38 (ssRNA)
# RNA: GGGAGUUCUACAGUCCGACGAUCCUGGGUCAUGUUAUAAGACAAAUGGACAGGGAGGGCAUGCUUCUCAAAAAAUGUGAGCUAUUGUCUAAGACUAACAAUAUUGCUCUAGCUAUAAAAAUAAGUUAAAUGAAUAAACAUUACCAACAGAGGAUUGAGCAUCA
# B7: 107603385_107603505_2018_CDS_ENSG00000091136_ENST00000393561|human|control|control (ssRNA)
# RNA: GGGAGUUCUACAGUCCGACGAUCGGAAUAUGGUAUGUUGUCAAUGAAAAACUCCAAAUAAGCCCCUUCAGGCACUCGGACGAAGCCGGCUCCAGUCCAGGAGGGAAUCCGGUCCUGGAUAUAUUGCCGCUCCACUAUGCUAACCAACAGAGGAUUGAGCAUCA
# B8: chr16:45382771:45382772:-_ENSMUSG00000022661_ENSMUST00000163230|mus_mus|mus_mus_mus_hu_True|38_98 (ssRNA)
# RNA: B4 RNA with A27G, G30C, U31A, A33G, G36A, A38G, A39G, A41C, A43C
# B9: chr3:8561242:8561243:+_ENSMUSG00000027500_ENSMUST00000029002|mus_hu|FALSE|FALSE (ssRNA)
# RNA: GGGAGUUCUACAGUCCGACGAUCAACAACCAGCUCACAGUUUCCAAGUGGAAAAAUAUUCAGUAGCAUCAUGUACUUGUACUAUAGGUAAGAGCUUAAAAUGAACAUCAUCAAUCAUGGCAUCCACAAAUAAGCCACCUGACACAACAGAGGAUUGAGCAUCA
# B10: chr7:149068622:149068623:-_ENSMUSG00000025139_ENSMUST00000001950|mus_hu|mus_mus_mus_hu_False|68_108 (ssRNA)
# RNA: GGGAGUUCUACAGUCCGACGAUCGUGCAGGUACUGAGUGUGGCUUGUGGUCUGUCCUGGGUUAGAGCUGCUGGUAACACGGAACAUACCAUCUAGAACGUUCCAGUCCCGCCUGACACCUUCAUUCCCAAUGGAGAAGAAAUCCAACAGAGGAUUGAGCAUCA
# B11: chr2:5814250:5814251:-_ENSMUSG00000025816_ENSMUST00000102981|mus_hu|mus_mus_mus_hu_True|58_58 (ssRNA)
# RNA: GGGAGUUCUACAGUCCGACGAUCUUCCUUUCCGGUUUCUGAAUUUCUGGUAGAACUGCACAGAAUGGUUUGAUAACUUCUAAAAACUUGAUGCCCAUGGCUGCUGCUGGGGAGGCCCAGGGGGAAACCGCGGCCUCGGCGCUGCAACAGAGGAUUGAGCAUCA
# B12: 97007495_97007615_238_CDS_ENSG00000121152_ENST00000240423|human|control|control (ssRNA)
# RNA: GGGAGUUCUACAGUCCGACGAUCCAAUAAGCGAGGUGAGUCAGUGCUGAACUGCAGAUCAAAGACCCUCGAGCGCCUCCGCUGCAGCCGCUCCUUCUCAUCGUCAUUCUGAGGAAAGUCUUCGAGGACUGGGGUGCCAGGAAUCAACAGAGGAUUGAGCAUCA
# B13: 96635784_96638769_164_5pUTR_ENSMUSG00000020876_ENSMUST00000107661|mouse|control|control (ssRNA)
# RNA: GGGAGUUCUACAGUCCGACGAUCCCACAAGCCCAUGGGAAGGGCACAUAGGUGUUCGAGGAAGCUCUUCCGCCUGACAGAAAACCUGUCCCGUCCAUCAAGCAGCUGUUCUCAUUUUUCAGUCGGUAACCCACUCCUUUCACCCAACAGAGGAUUGAGCAUCA
# B14: chr12:39756943:39756944:-_ENSG00000139116_ENST00000544797|hu_mus|hu_hu_hu_mus_False|28_68 (ssRNA)
# RNA: GGGAGUUCUACAGUCCGACGAUCGGUUUGGCUGUUACCCCCAAGGGAAUCCUGCAAGAGUCUUGUCAGCUUGGAAUCUCUGUAAGGGACAUGGGUGGCUCUCUUGCUCUUGUCUCCCAAGGCGCUGAUUACAUUCCCAAGAGCCAACAGAGGAUUGAGCAUCA
# B15: chr16:45382771:45382772:-_ENSMUSG00000022661_ENSMUST00000163230|mus_mus|mus_mus_mus_hu_True|38_48 (ssRNA)
# RNA: B4 RNA with A27G, G30C, U31A, A33G, G36A, U87A
# B16: chr19:16212804:16212805:+_ENSG00000167460_ENST00000300933|hu_mus|hu_hu_hu_mus_False|38_98 (ssRNA)
# RNA: GGGAGUUCUACAGUCCGACGAUCAACAAUUCUGGAGAAGAACAUCAAUGUAACAUGGAACAGCAUUAAAGCUCAGUCAGAAGGCACAUGGGCAACAAUGACUAUUUCAGCAUUCUCGCUUGGAAUGCUUAAAGACAAUCUGUUCAACAGAGGAUUGAGCAUCA
# B17: chr16:45382771:45382772:-_ENSMUSG00000022661_ENSMUST00000163230|mus_mus|mus_mus_mus_hu_True|38_38 (ssRNA)
# RNA: B4 RNA with A27G, G30C, U31A, A33G, G36A
# B18: chr4:76721835:76721836:+_ENSG00000138768_ENST00000264904|hu_mus|hu_hu_hu_mus_True|8_28 (ssRNA)
# RNA: GGGAGUUCUACAGUCCGACGAUCGUUUGGCUGGGGUUUCUGAGACGCUCUGGAAUAUAACUCAUGUUUGCUAAUAAAUCCUAGUUUCUCUAUGAAAUUCUCUUUGCAAUCCUCUUCCUCUAUUAGUGUUUUAGCUUUCUCUUUCAACAGAGGAUUGAGCAUCA
# B19: chr16:45382771:45382772:-_ENSMUSG00000022661_ENSMUST00000163230|mus_mus|mus_mus_mus_hu_True|38_78 (ssRNA)
# RNA: B4 RNA with A27G, G30C, U31A, A33G, G36A, G57A, C66U
# B20: chr16:45382771:45382772:-_ENSMUSG00000022661_ENSMUST00000163230|mus_mus|mus_mus_mus_hu_True|18_38 (ssRNA)
# RNA: GGGAGUUCUACAGUCCGACGAUCCUGGGUCAUGUUAUAAGACAAAUGGACAGGGAGGGCAUGCUUCUCAAAAAAUGUGAGCUAUUGUCUAAGACUAACAAUAUUGCUCUAGCUAUAUAAAAAUAAGAAAUGAAUAAGUUAAGACAACAGAGGAUUGAGCAUCA
# B21: chr4:76721835:76721836:+_ENSG00000138768_ENST00000264904|hu_mus|hu_hu_hu_mus_True|18_28 (ssRNA)
# RNA: GGGAGUUCUACAGUCCGACGAUCGUUUGGCUGGGGUUUCUGAGACGCUCUGGAAUAUAACUCAUGUUUGCUAAUAAAUCCUAGUUUCUCUAUGAAAUUCUCUUUGCAAUCCUCUUCUCAAUCAGUUUGCUUUAGUUUCUCUUUCAACAGAGGAUUGAGCAUCA
# B22: chr3:10015032:10015033:+_ENSMUSG00000027533_ENSMUST00000029046|mus_mus|mus_mus_mus_hu_True|1_28 (ssRNA)
# RNA: GGGAGUUCUACAGUCCGACGAUCGUUUUUACCAUCACAAGUGAUGAUACAAUCUGGCUUGGCCAUUGCGCCCAUUUUUCGCAAAGCUAUUCCCACUCCUAGCUCCUUCAUGUACUCAUCAAAGCCUUUGCUGUCCAUCAGGCGCAACAGAGGAUUGAGCAUCA
# Target: T1, UNK ZnF1-3
# Assay: nsRBNS (natural sequence RNA bind-n-seq); RBNS binding buffer (assumed for nsRBNS): 25 mM Tris pH 7.5, 150 mM KCl, 3 mM MgCl2, 0.01% Triton X-100, 500 ug/ml BSA, 20 U/ml SUPERase-In, 4 C; UNK is unkempt and MSI1 is Musashi-1; names of the RNAs are library labels; protein concentration not given here; high values mean tight binding
row,Binder,binding signal [enrichment R]
1,B1,0.641
2,B2,0.468
3,B3,1.16
4,B4,8.75
5,B5,7.9
6,B6,6.59
7,B7,0.989
8,B8,11.2
9,B9,1.49
10,B10,0.783
11,B11,1.21
12,B12,1.1
13,B13,1.14
14,B14,0.792
15,B15,8.11
16,B16,1.15
17,B17,16.7
18,B18,0.588
19,B19,13.9
20,B20,10.5
21,B21,0.475
22,B22,0.662
